Results reported in PMC11006913.
Numbering of substitutions follows the chain as printed.

How the values were obtained:
Experiment in all cases: PBM; 200 nM protein, PBS
Conditions in all cases: dsDNA, one strand shown
[1] = biological target: T1, PAX4 (Homo sapiens, UniProt O43316 9-242, R200K)
T1 sequence: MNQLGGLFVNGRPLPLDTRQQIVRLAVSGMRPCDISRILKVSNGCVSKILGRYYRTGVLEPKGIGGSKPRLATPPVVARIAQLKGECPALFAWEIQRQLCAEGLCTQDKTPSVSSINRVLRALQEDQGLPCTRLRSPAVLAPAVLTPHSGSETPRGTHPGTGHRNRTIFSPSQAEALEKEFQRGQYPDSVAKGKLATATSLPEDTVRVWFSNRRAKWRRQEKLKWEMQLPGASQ

[2] = biological target: T2, PAX4 (Homo sapiens, UniProt O43316 9-242)
T2 sequence: T1 sequence with K192R

[3] = biological target: T3, PAX4 (Homo sapiens, UniProt O43316 9-242, R200Q)
T3 sequence: T1 sequence with K192Q

[4] = biological target: T4, PAX4 (Homo sapiens, UniProt O43316 9-242, F177V)
T4 sequence: T1 sequence with F169V, K192R

[5] = biological target: T5, PAX4 (Homo sapiens, UniProt O43316 9-242, F177Y)
T5 sequence: T1 sequence with F169Y, K192R

[6] = biological target: T6, PAX4 (Homo sapiens, UniProt O43316 9-242, R227W)
T6 sequence: T1 sequence with K192R, R219W

[7] = biological target: PROP1 (Homo sapiens, UniProt O75360 56-141)
Chain of PROP1 (Homo sapiens, UniProt O75360 56-141) (O75360 56-141): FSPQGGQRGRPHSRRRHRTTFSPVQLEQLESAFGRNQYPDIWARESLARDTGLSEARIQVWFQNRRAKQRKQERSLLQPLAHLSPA

[8] = biological target: PROP1 (Homo sapiens, UniProt O75360 56-141, R99H)
Chain of PROP1 (Homo sapiens, UniProt O75360 56-141, R99H) (O75360 56-141 R99H): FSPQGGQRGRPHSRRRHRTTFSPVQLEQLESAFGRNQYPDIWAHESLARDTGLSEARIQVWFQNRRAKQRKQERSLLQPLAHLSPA

[9] = biological target: PROP1 (Homo sapiens, UniProt O75360 56-141, F88S)
Chain of PROP1 (Homo sapiens, UniProt O75360 56-141, F88S) (O75360 56-141 F88S): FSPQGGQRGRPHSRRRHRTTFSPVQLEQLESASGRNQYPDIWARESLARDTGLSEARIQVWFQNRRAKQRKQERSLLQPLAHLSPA

| Sequence | binding signal [1] | binding signal [2] | binding signal [3] | binding signal [4] | binding signal [5] | binding signal [6] | binding signal [7] | binding signal [8] | binding signal [9] |
| --- | --- | --- | --- | --- | --- | --- | --- | --- | --- |
| GAGCTCGC | 9.35 upbm affinity estimate (log intensity, higher = more binding, comparable within an allelic series) | 9.28 upbm affinity estimate (log intensity, higher = more binding, comparable within an allelic series) | 9.32 upbm affinity estimate (log intensity, higher = more binding, comparable within an allelic series) | 9.23 upbm affinity estimate (log intensity, higher = more binding, comparable within an allelic series) | 9.12 upbm affinity estimate (log intensity, higher = more binding, comparable within an allelic series) | 9.26 upbm affinity estimate (log intensity, higher = more binding, comparable within an allelic series) | – | – | – |
| GTGAATTA | 11.6 upbm affinity estimate (log intensity, higher = more binding, comparable within an allelic series) | 12.2 upbm affinity estimate (log intensity, higher = more binding, comparable within an allelic series) | 11.5 upbm affinity estimate (log intensity, higher = more binding, comparable within an allelic series) | 10.5 upbm affinity estimate (log intensity, higher = more binding, comparable within an allelic series) | 11 upbm affinity estimate (log intensity, higher = more binding, comparable within an allelic series) | 10.9 upbm affinity estimate (log intensity, higher = more binding, comparable within an allelic series) | – | – | – |
| GCGAATTA | 11.6 upbm affinity estimate (log intensity, higher = more binding, comparable within an allelic series) | 12.1 upbm affinity estimate (log intensity, higher = more binding, comparable within an allelic series) | 11.5 upbm affinity estimate (log intensity, higher = more binding, comparable within an allelic series) | 10.3 upbm affinity estimate (log intensity, higher = more binding, comparable within an allelic series) | 10.8 upbm affinity estimate (log intensity, higher = more binding, comparable within an allelic series) | 10.8 upbm affinity estimate (log intensity, higher = more binding, comparable within an allelic series) | – | – | – |
| AAATTAGG | 11.4 upbm affinity estimate (log intensity, higher = more binding, comparable within an allelic series) | 11.9 upbm affinity estimate (log intensity, higher = more binding, comparable within an allelic series) | 11.5 upbm affinity estimate (log intensity, higher = more binding, comparable within an allelic series) | 10.2 upbm affinity estimate (log intensity, higher = more binding, comparable within an allelic series) | 10.5 upbm affinity estimate (log intensity, higher = more binding, comparable within an allelic series) | 10.6 upbm affinity estimate (log intensity, higher = more binding, comparable within an allelic series) | – | – | – |
| CGAATTAG | 11.9 upbm affinity estimate (log intensity, higher = more binding, comparable within an allelic series) | 12.5 upbm affinity estimate (log intensity, higher = more binding, comparable within an allelic series) | 12 upbm affinity estimate (log intensity, higher = more binding, comparable within an allelic series) | 10.3 upbm affinity estimate (log intensity, higher = more binding, comparable within an allelic series) | 11.1 upbm affinity estimate (log intensity, higher = more binding, comparable within an allelic series) | 10.9 upbm affinity estimate (log intensity, higher = more binding, comparable within an allelic series) | – | – | – |
| CTGGGCCC | 9.08 upbm affinity estimate (log intensity, higher = more binding, comparable within an allelic series) | 8.93 upbm affinity estimate (log intensity, higher = more binding, comparable within an allelic series) | 9.11 upbm affinity estimate (log intensity, higher = more binding, comparable within an allelic series) | 8.97 upbm affinity estimate (log intensity, higher = more binding, comparable within an allelic series) | 9.09 upbm affinity estimate (log intensity, higher = more binding, comparable within an allelic series) | 9.02 upbm affinity estimate (log intensity, higher = more binding, comparable within an allelic series) | – | – | – |
| AAGGGGGC | 9.31 upbm affinity estimate (log intensity, higher = more binding, comparable within an allelic series) | 9.38 upbm affinity estimate (log intensity, higher = more binding, comparable within an allelic series) | 9.38 upbm affinity estimate (log intensity, higher = more binding, comparable within an allelic series) | 9.25 upbm affinity estimate (log intensity, higher = more binding, comparable within an allelic series) | 9.22 upbm affinity estimate (log intensity, higher = more binding, comparable within an allelic series) | 9.29 upbm affinity estimate (log intensity, higher = more binding, comparable within an allelic series) | 6.71 upbm affinity estimate (log intensity, higher = more binding, comparable within an allelic series) | 6.71 upbm affinity estimate (log intensity, higher = more binding, comparable within an allelic series) | 6.36 upbm affinity estimate (log intensity, higher = more binding, comparable within an allelic series) |
| GCCGCGCC | 9.1 upbm affinity estimate (log intensity, higher = more binding, comparable within an allelic series) | 9.1 upbm affinity estimate (log intensity, higher = more binding, comparable within an allelic series) | 9.18 upbm affinity estimate (log intensity, higher = more binding, comparable within an allelic series) | 9.12 upbm affinity estimate (log intensity, higher = more binding, comparable within an allelic series) | 9.11 upbm affinity estimate (log intensity, higher = more binding, comparable within an allelic series) | 9.16 upbm affinity estimate (log intensity, higher = more binding, comparable within an allelic series) | – | – | – |
| GGAGGCAC | 9.34 upbm affinity estimate (log intensity, higher = more binding, comparable within an allelic series) | 9.31 upbm affinity estimate (log intensity, higher = more binding, comparable within an allelic series) | 9.57 upbm affinity estimate (log intensity, higher = more binding, comparable within an allelic series) | 9.46 upbm affinity estimate (log intensity, higher = more binding, comparable within an allelic series) | 9.46 upbm affinity estimate (log intensity, higher = more binding, comparable within an allelic series) | 9.48 upbm affinity estimate (log intensity, higher = more binding, comparable within an allelic series) | – | – | – |
| ATGAATTA | 11.7 upbm affinity estimate (log intensity, higher = more binding, comparable within an allelic series) | 12.2 upbm affinity estimate (log intensity, higher = more binding, comparable within an allelic series) | 11.8 upbm affinity estimate (log intensity, higher = more binding, comparable within an allelic series) | 10.7 upbm affinity estimate (log intensity, higher = more binding, comparable within an allelic series) | 11.2 upbm affinity estimate (log intensity, higher = more binding, comparable within an allelic series) | 11 upbm affinity estimate (log intensity, higher = more binding, comparable within an allelic series) | – | – | – |
| GCGAGGCC | 9.39 upbm affinity estimate (log intensity, higher = more binding, comparable within an allelic series) | 9.4 upbm affinity estimate (log intensity, higher = more binding, comparable within an allelic series) | 9.36 upbm affinity estimate (log intensity, higher = more binding, comparable within an allelic series) | 9.18 upbm affinity estimate (log intensity, higher = more binding, comparable within an allelic series) | 9.2 upbm affinity estimate (log intensity, higher = more binding, comparable within an allelic series) | 9.27 upbm affinity estimate (log intensity, higher = more binding, comparable within an allelic series) | – | – | – |
| CCAGCGCC | 9.19 upbm affinity estimate (log intensity, higher = more binding, comparable within an allelic series) | 9.3 upbm affinity estimate (log intensity, higher = more binding, comparable within an allelic series) | 9.31 upbm affinity estimate (log intensity, higher = more binding, comparable within an allelic series) | 9.31 upbm affinity estimate (log intensity, higher = more binding, comparable within an allelic series) | 9.23 upbm affinity estimate (log intensity, higher = more binding, comparable within an allelic series) | 9.33 upbm affinity estimate (log intensity, higher = more binding, comparable within an allelic series) | – | – | – |
| CGGGCCAC | 9.16 upbm affinity estimate (log intensity, higher = more binding, comparable within an allelic series) | 9.26 upbm affinity estimate (log intensity, higher = more binding, comparable within an allelic series) | 9.31 upbm affinity estimate (log intensity, higher = more binding, comparable within an allelic series) | 9.28 upbm affinity estimate (log intensity, higher = more binding, comparable within an allelic series) | 9.41 upbm affinity estimate (log intensity, higher = more binding, comparable within an allelic series) | 9.3 upbm affinity estimate (log intensity, higher = more binding, comparable within an allelic series) | – | – | – |
| ACCGGGGC | 9.07 upbm affinity estimate (log intensity, higher = more binding, comparable within an allelic series) | 9.11 upbm affinity estimate (log intensity, higher = more binding, comparable within an allelic series) | 9.2 upbm affinity estimate (log intensity, higher = more binding, comparable within an allelic series) | 9.11 upbm affinity estimate (log intensity, higher = more binding, comparable within an allelic series) | 9.09 upbm affinity estimate (log intensity, higher = more binding, comparable within an allelic series) | 9.2 upbm affinity estimate (log intensity, higher = more binding, comparable within an allelic series) | – | – | – |
